Values without a mark were called inactive.
biological target: T1, UCHL3 (UniProt P15374); assay: log2 ratio of Biotin-Ahx-Ub-VS probe labelling (fragment/DMSO); higher = less target engagement (more negative = stronger competition), active = hit call of the paper (q ≤ 0.05, log2 ratio ≤ -1); conditions: compound concentration: 200 uM; treatment time: 3 h
T1 sequence (whole entry): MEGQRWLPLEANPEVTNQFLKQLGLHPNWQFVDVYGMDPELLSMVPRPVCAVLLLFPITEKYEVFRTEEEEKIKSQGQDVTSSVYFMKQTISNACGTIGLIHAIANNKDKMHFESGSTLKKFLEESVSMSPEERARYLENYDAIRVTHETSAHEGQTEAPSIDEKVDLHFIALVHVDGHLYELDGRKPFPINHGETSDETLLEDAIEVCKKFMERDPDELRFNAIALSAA
Procedure, shortened: (§1)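 Values give the average log2 ratio of fragment to vehicle, assessed by unpaired t-test on global-median-normalised Spectronaut label-free quantities. Proteins needed ≥2 unique peptides. HEK293T lysate (495 µg per sample) was treated in triplicate with fragment at 200 µM or vehicle for 3 h and then with Biotin-Ahx-Ub-VS at 0.5 µM final for 1 h. Labelled DUBs were NeutrAvidin-enriched, digested and run by diaPASEF LC-MS/MS.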

Row | Structure (SMILES) | log2 ratio of Biotin-Ahx-Ub-VS probe labelling
1 | COc1cc(Cl)c(C)cc1NC(=O)CCl | 0.146
2 | Cl.O=C(CCl)N1CCN(Cc2ccccc2)CC1 | 0.47
3 | Cc1nc(CN2CCN(C(=O)CCl)CC2)cs1 | -0.051
4 | O=C(CCl)Nc1cc(Cl)ccc1C(=O)O | 0.231
5 | CN(C(=O)CCl)c1nc2ccccc2s1 | 0.484
6 | O=C(CCl)NCCc1cccc2ccccc12 | 0.331
7 | CCCn1nccc1NC(=O)CCl | 0.0705
8 | CNC(=O)C1CCN(C(=O)CCl)CC1 | 0.53
9 | O=C(CCl)N1CCOC(c2cccc(F)c2)C1 (stereo not given) | 0.156
10 | Cc1c(C#N)c(NC(=O)CCl)n(Cc2ccco2)c1C | 0.496
11 | O=C(CCl)N1CCC(C(=O)N2CCCCCC2)CC1 | 0.241
12 | CN1C(=O)c2ccc(NC(=O)CCl)cc2C1=O | 0.282
13 | C[C@H]1CN(C(=O)CCl)CCN1C(=O)c1cnn(C)c1.Cl | 0.376
14 | CC1(NC(=O)CCl)CCS(=O)(=O)C1 (stereo not given) | -0.392
15 | O=C(CCl)NCc1ccc(Cl)cc1 | 0.379
16 | O=C(CCl)Nc1ccc(N2CCCC2=O)cc1 | 0.206
17 | Cc1ncsc1CCNC(=O)CCl | 0.292
18 | Cc1cccc(C)c1NC(=O)CCl | 0.0922

Row | Structure (SMILES) | log2 ratio of Biotin-Ahx-Ub-VS probe labelling
19 | Cc1cccc(C(CNC(=O)CCl)N2CCOCC2)c1.Cl (stereo not given) | 0.278
20 | Cc1cccc(NC(=O)CCl)c1C | -1.39 (active)
21 | Cc1cc(C2CCCN2C(=O)CCl)nn1C.Cl (stereo not given) | 0.3
22 | O=C(CCl)N1CCCC2CCCCC21 (stereo not given) | 0.0783
23 | Cc1cccc(N2CCC(NC(=O)CCl)C2=O)c1 (stereo not given) | 0.0361
24 | CC(O)CC1CCN(C(=O)CCl)CC1 (stereo not given) | 0.294
25 | Cc1nc(CC2CCN(C(=O)CCl)CC2)no1 | -0.269
26 | CC1Cc2ccccc2N1C(=O)CCl (stereo not given) | 0.164
27 | O=C(CCl)Nc1cccc(C(=O)N2CCSCC2)c1 | 0.0211
28 | Cl.O=C(CCl)N1CCc2ncncc2C1 | 0.176
29 | NC(=O)C(Cc1ccccc1)NC(=O)CCl (stereo not given) | 0.313
30 | CC(NC(=O)CCl)c1csc(-c2ccccc2)n1.Cl (stereo not given) | -0.457
31 | Cc1ccc(CC(NC(=O)CCl)c2ccccn2)cc1.Cl (stereo not given) | 0.459
32 | O=C(CCl)N[C@H]1CCS(=O)(=O)c2ccccc21 | 0.351
33 | O=C(CCl)NCC(=O)N1CCCC1 | 0.0513
34 | CC(C)n1nccc1NC(=O)CCl | 0.181
35 | Cc1cc(CC(C)NC(=O)CCl)n[nH]1 (stereo not given) | -0.222

biological target: T2, UCHL5 (UniProt Q9Y5K5); assay: as above; conditions: compound concentration: 200 uM; treatment time: 3 h
T2 sequence (whole entry): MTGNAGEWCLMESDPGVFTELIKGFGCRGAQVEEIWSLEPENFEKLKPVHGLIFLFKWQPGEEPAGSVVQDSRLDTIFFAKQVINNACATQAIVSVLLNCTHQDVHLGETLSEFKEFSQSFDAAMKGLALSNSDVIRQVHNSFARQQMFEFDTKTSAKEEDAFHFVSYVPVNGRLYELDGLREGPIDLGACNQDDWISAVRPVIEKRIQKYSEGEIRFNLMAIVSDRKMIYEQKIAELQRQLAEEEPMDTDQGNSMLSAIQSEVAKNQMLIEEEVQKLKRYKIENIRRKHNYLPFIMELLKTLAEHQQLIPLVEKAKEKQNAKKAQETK
Procedure, shortened: as §1

Row | Structure (SMILES) | log2 ratio of Biotin-Ahx-Ub-VS probe labelling
36 | COc1cc(Cl)c(C)cc1NC(=O)CCl | -0.348
37 | Cl.O=C(CCl)N1CCN(Cc2ccccc2)CC1 | -0.282
38 | Cc1nc(CN2CCN(C(=O)CCl)CC2)cs1 | -0.0894
39 | O=C(CCl)Nc1cc(Cl)ccc1C(=O)O | -0.0926
40 | CN(C(=O)CCl)c1nc2ccccc2s1 | -0.343
41 | O=C(CCl)NCCc1cccc2ccccc12 | -0.029
42 | CCCn1nccc1NC(=O)CCl | -0.074
43 | CNC(=O)C1CCN(C(=O)CCl)CC1 | -0.0712
44 | O=C(CCl)N1CCOC(c2cccc(F)c2)C1 (stereo not given) | -0.463
45 | Cc1c(C#N)c(NC(=O)CCl)n(Cc2ccco2)c1C | -0.133
46 | O=C(CCl)N1CCC(C(=O)N2CCCCCC2)CC1 | -0.191
47 | CN1C(=O)c2ccc(NC(=O)CCl)cc2C1=O | -0.2
48 | C[C@H]1CN(C(=O)CCl)CCN1C(=O)c1cnn(C)c1.Cl | -0.259
49 | CC1(NC(=O)CCl)CCS(=O)(=O)C1 (stereo not given) | -0.974
50 | O=C(CCl)NCc1ccc(Cl)cc1 | -0.00645
51 | O=C(CCl)Nc1ccc(N2CCCC2=O)cc1 | -0.098
52 | Cc1ncsc1CCNC(=O)CCl | -0.131
53 | Cc1cccc(C)c1NC(=O)CCl | -0.309

Row | Structure (SMILES) | log2 ratio of Biotin-Ahx-Ub-VS probe labelling
54 | Cc1cccc(C(CNC(=O)CCl)N2CCOCC2)c1.Cl (stereo not given) | -0.182
55 | Cc1cccc(NC(=O)CCl)c1C | -0.0693
56 | Cc1cc(C2CCCN2C(=O)CCl)nn1C.Cl (stereo not given) | -0.218
57 | O=C(CCl)N1CCCC2CCCCC21 (stereo not given) | -0.193
58 | Cc1cccc(N2CCC(NC(=O)CCl)C2=O)c1 (stereo not given) | -0.503
59 | CC(O)CC1CCN(C(=O)CCl)CC1 (stereo not given) | -0.019
60 | Cc1nc(CC2CCN(C(=O)CCl)CC2)no1 | -0.792
61 | CC1Cc2ccccc2N1C(=O)CCl (stereo not given) | -0.572
62 | O=C(CCl)Nc1cccc(C(=O)N2CCSCC2)c1 | -0.176
63 | Cl.O=C(CCl)N1CCc2ncncc2C1 | -0.176
64 | NC(=O)C(Cc1ccccc1)NC(=O)CCl (stereo not given) | -0.295
65 | CC(NC(=O)CCl)c1csc(-c2ccccc2)n1.Cl (stereo not given) | -0.71
66 | Cc1ccc(CC(NC(=O)CCl)c2ccccn2)cc1.Cl (stereo not given) | 0.179
67 | O=C(CCl)N[C@H]1CCS(=O)(=O)c2ccccc21 | -0.0806
68 | O=C(CCl)NCC(=O)N1CCCC1 | -0.323
69 | CC(C)n1nccc1NC(=O)CCl | -0.327
70 | Cc1cc(CC(C)NC(=O)CCl)n[nH]1 (stereo not given) | -0.292

Reference: the supplement of paper PMC11732987, “Enantioselective OTUD7B fragment discovery through chemoproteomics screening and high-throughput optimisation” (Communications Chemistry, 2025)
